Screens deposited in PubChem BioAssay by National Center for Advancing Translational Sciences (NCATS).
LASV entry inh: qHTS for Inhibitors of binding or entry into cells for Lassa Virus; Lassa virus pseudotype entry inhibition, cell reporter; Potency, µM (doses to about 37.9 µM), inactives show at the top dose activity change, negative = inhibition, most hits filed as inhibitors; actives 1.2% (n = 300,000); calls by dose curve; tested in HEK293 cells; also: potency is read from the fitted curve at half-maximal effect; % is scaled to controls: 0 for no effect and ±100 for the full control effect; nearly all actives have a fitted effect of over 50% in size
MARV entry inh: qHTS for inhibitors of binding or entry into cells for Marburg Virus. Marburg virus pseudotyped entry inhibition, cell reporter. Potency, µM (series often up to 37.8 µM), for inactives: top-dose activity change, negative = inhibition, most hits filed as inhibitors. actives 1.8% (n = 300,000). AID 540276, 2011; calls by dose curve; tested in HEK293 cells; also: potency is read from the fitted curve at half-maximal effect; % is scaled to controls: 0 for no effect and ±100 for the full control effect
Cycloheximide cs: Cycloheximide Counterscreen for Small Molecule Inhibitors of Shiga Toxin; cell reporter, cycloheximide protein synthesis inhibition counterscreen; max response, %; actives 12% (n = 300,000); AID 2314, 2010; in the data active = max response mostly above about 13%, no sharp cut-off; inactive = mostly below about 14%; also: read at 38.3 µM for the half of the compounds with a filed dose; 0% is about no effect
Shiga toxin inh: A qHTS for Small Molecule Inhibitors of Shiga Toxin; Vero cells, Shiga toxin protein synthesis inhibition reporter; inhibition, % at 38.7 µM; actives 9.2% (n = 290,000); in the data active = inhibition mostly above about 28%, no sharp cut-off; inactive = mostly below about 43%; also: 0% is about no effect
* hit, by the source's call; [ ] = remark or other dose. Compounds with a hit are over-represented: about 12% of the library has one in this group of screens.

What do the screens show for `COc1cccc(N2CCN(C(=O)C3CCN(S(=O)(=O)c4cccc5nonc45)CC3)CC2)c1`?
LASV entry inh: -14%[46.1 µM]

Results for COc1ccc(/C(N)=N/OC(=O)CSc2ccc(C)cc2)cc1 ?
LASV entry inh: -17%; MARV entry inh: 12%; Cycloheximide cs: -2; Shiga toxin inh: -7

How did Cc1ccccc1NS(=O)(=O)c1cc(C(=O)Nc2cccc([N+](=O)[O-])c2)ccc1C do in these assays?
LASV entry inh: 11µM*; MARV entry inh: inconclusive; Cycloheximide cs: -2; Shiga toxin inh: -3

Results for O=C1c2ccccc2C(Nc2cccc(C(F)(F)F)c2)N1Cc1ccco1 (stereo not given) ?
LASV entry inh: inconclusive; MARV entry inh: 14µM*; Cycloheximide cs: 1; Shiga toxin inh: -6

Results for CCN(CC)c1ccc(S(=O)(=O)N(CC)CC)cc1NC(=O)C1CCCC1 ?
LASV entry inh: 7.9µM*; MARV entry inh: inconclusive; Cycloheximide cs: 1; Shiga toxin inh: 7

What do the screens show for `O=C(NN(C(=O)C1CC1)c1nc2ccccc2s1)C1CC1`?
LASV entry inh: 0%; MARV entry inh: -3%; Cycloheximide cs: 46*; Shiga toxin inh: 60*

Results for Cc1cc(/C=C(\C#N)C(=O)N2CCOCC2)c(C)n1C1CCCC1 ?
MARV entry inh: 4%; Cycloheximide cs: 26*; Shiga toxin inh: 26

How did CCCCCn1cnc2sc(-c3ccccc3)cc2c1=O do in these assays?
LASV entry inh: 0%; MARV entry inh: 2%; Cycloheximide cs: 47*; Shiga toxin inh: 61*

Results for O=C(Oc1cccc2cccnc12)c1ccc2c(c1)OCCO2 ?
LASV entry inh: -21%; MARV entry inh: inconclusive; Cycloheximide cs: 70*; Shiga toxin inh: 84*

What do the screens show for `Cc1ccc(-c2noc(-c3ccno3)n2)cc1`?
LASV entry inh: inconclusive; MARV entry inh: 26%[46.1 µM]; Cycloheximide cs: 49*; Shiga toxin inh: 82*

Results for O=C(CNC(=O)c1ccccc1F)Nc1ccccc1C(F)(F)F ?
LASV entry inh: 13%[46.1 µM]; MARV entry inh: 15%[46.1 µM]; Cycloheximide cs: -2; Shiga toxin inh: -16

How did O=S(=O)(c1ccc(NC(=S)NCc2ccncc2)cc1)N1CCCCC1 do in these assays?
LASV entry inh: 9%[46.1 µM]; MARV entry inh: inconclusive; Cycloheximide cs: 1; Shiga toxin inh: -2

What do the screens show for `Cc1cc(C)cc(OCC(=O)N2CCC(c3nc4ccccc4o3)CC2)c1`?
LASV entry inh: 4%[46.1 µM]; MARV entry inh: -3%[46.1 µM]

Results for O=C(NCC(c1ccco1)N1CCN(c2ccc(F)cc2)CC1)C1CCCCC1 (stereo not given) ?
LASV entry inh: -23%; MARV entry inh: -20%

What do the screens show for `CCN(CC(=O)N1CCCC1)S(=O)(=O)c1ccc(OC)cc1`?
LASV entry inh: 2%; MARV entry inh: -20%; Cycloheximide cs: -2; Shiga toxin inh: -1

Results for COc1ccc(C(C(=O)NC(C)(C)C)N(C(=O)CCC(=O)Nc2cc(C)on2)c2cccc(F)c2)cc1 (stereo not given) ?
LASV entry inh: 16%; MARV entry inh: inconclusive; Cycloheximide cs: -4; Shiga toxin inh: -3

Results for CCOC(=O)c1ccc(NC(=O)CSc2nnc(CNC(=O)c3ccc(OC)cc3)n2CC)cc1 ?
LASV entry inh: 21%[46.1 µM]; MARV entry inh: inconclusive

Results for Cc1ccc(N(CC(O)Cn2c3ccccc3c3ccccc32)S(C)(=O)=O)c(C)c1 (stereo not given) ?
LASV entry inh: 1%; MARV entry inh: 16µM*; Cycloheximide cs: -6; Shiga toxin inh: 14

What do the screens show for `O=C(OCC(=O)N1CCc2ccccc21)c1cccnc1Cl`?
LASV entry inh: 6%; MARV entry inh: 23%; Cycloheximide cs: 35*; Shiga toxin inh: 69*

Results for Brc1ccc(Nc2nc(-c3cccnc3)cs2)cc1 ?
LASV entry inh: -7%; MARV entry inh: -17%[46.1 µM]; Cycloheximide cs: 54*; Shiga toxin inh: 121*

What do the screens show for `Cc1nc2ncnn2c(C)c1CCC(=O)N1CCN(c2ccccc2)CC1`?
LASV entry inh: 9%[46.1 µM]; MARV entry inh: 5%[46.1 µM]

How did Cc1nc(NCc2ccccn2)c2ccccc2n1 do in these assays?
LASV entry inh: -43%; MARV entry inh: inconclusive; Cycloheximide cs: 8; Shiga toxin inh: -1

How did Cc1cc(=O)[nH]c(N/N=C/c2ccc(Cl)cc2Cl)n1 do in these assays?
Cycloheximide cs: -6; Shiga toxin inh: -6

Results for CN(c1cccc(NC(=O)c2cccc([N+](=O)[O-])c2)c1)S(C)(=O)=O ?
Cycloheximide cs: 27*; Shiga toxin inh: 35

Results for Nc1ccc2nc(-c3ccccc3)sc2c1 ?
LASV entry inh: 3.2µM*; MARV entry inh: inconclusive; Cycloheximide cs: 9; Shiga toxin inh: 25

How did CC(=O)Nc1ccc(S(=O)(=O)c2ccc(C)cc2)cc1 do in these assays?
LASV entry inh: inconclusive; MARV entry inh: 0%[46.1 µM]; Cycloheximide cs: -1; Shiga toxin inh: -11
